{
  "source": "PubChem BioAssay AID1850",
  "about": "(Southern Research Specialized Biocontainment Screening …, 2009)",
  "note": "Out of some 310,000 compounds screened, about 1,000 (0.32%) were called active. Only a sample is shown. Entries with a potency or affinity are not part of this list. Values without a mark were called inactive. How the calls were made is not given here.",
  "data": [
    {"assay": "PhoP regulon inhibitors, Salmonella typhi PhoP promoter GFP reporter, confirmatory (AID 1850);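 further: 0% = induced wells with vehicle and 100% = uninduced wells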", "details": "fluorescence, 4 h, at 50 µM, stronger effect = higher value", "units": {"inhibition": "%"}, "values": [
      {"smiles": "COc1ccccc1C(=O)NC(C(=O)NCCc1nc2ccccc2[nH]1)=C(C)C", "inhibition": -1.36},
      {"smiles": "COCCNc1ncnc2c1[nH]c1ccccc12", "inhibition": 8.5},
      {"smiles": "OCCCCCNc1ncnc2ccccc12", "inhibition": 2.05},
      {"smiles": "CCN(CC)CCCNc1ncnc2ccccc12", "inhibition": 0.53},
      {"smiles": "CC(C)OCCCNc1ncnc2c1[nH]c1ccccc12", "inhibition": 11.2},
      {"smiles": "OCCCNc1ncnc2c1[nH]c1ccccc12", "inhibition": 2.26},
      {"smiles": "COc1ccc(CNc2ncnc3c2[nH]c2cc(OC)c(OC)cc23)cc1", "inhibition": 3.65},
      {"smiles": "CCOCCCNc1ncnc2c1[nH]c1ccccc12", "inhibition": 0.37},
      {"smiles": "O=c1c2[nH]c3ccccc3c2ncn1CCC1=CCCCC1", "inhibition": -7.17},
      {"smiles": "COc1cc([N+](=O)[O-])cc(/C=N/NC(=O)c2cc(-c3ccccc3)nc3ccccc23)c1O", "inhibition": -2.11},
      {"smiles": "O=C(CCC(=O)c1ccc(F)cc1)NC1CCCN(Cc2ccccc2F)C1", "note": "(stereo not drawn)", "inhibition": -3.89},
      {"smiles": "O=C(c1cc(Br)ccc1Cl)N1CCCC1", "inhibition": 6},
      {"smiles": "Cc1ccc(NS(=O)(=O)c2ccc(C(=O)NCC(c3ccco3)N(C)C)cc2)cc1", "note": "(stereo not drawn)", "inhibition": -2.21},
      {"smiles": "CCOC(=O)C1=C(O)c2ccccc2C(=O)/C1=C\\c1ccc(CC)cc1", "inhibition": -9.78},
      {"smiles": "CCCc1ccc(/C=C2\\C(=O)c3ccccc3C(O)=C2C(=O)OCC)cc1", "inhibition": -2.52},
      {"smiles": "Nc1ccc(C(=O)Oc2ccc([N+](=O)[O-])cc2)c(O)c1", "inhibition": -25},
      {"smiles": "N#CCC(=O)Nc1ccc(C(=O)OCC(=O)Nc2ccccc2Sc2ccccc2)cc1", "inhibition": -5.37},
      {"smiles": "Cc1ccccc1OCC(O)CN1CCN(c2ccc(Cl)cc2)CC1", "note": "(stereo not drawn)", "inhibition": 6.16},
      {"smiles": "CNNC(=S)Nc1cccc(C(F)(F)F)c1", "inhibition": 6.82},
      {"smiles": "Nc1ccc2c(c1)N1CCN=C1S2", "inhibition": -12.9},
      {"smiles": "O=C(CC1SC2=NCCN2C1=O)Nc1ccc(Cl)cc1", "note": "(stereo not drawn)", "inhibition": -0.31},
      {"smiles": "FC(F)C(F)(F)c1cc(-c2ccccc2)n[nH]1", "inhibition": 5.29},
      {"smiles": "Cc1ccc(O)c(-c2cc(C(F)(F)C(F)F)[nH]n2)c1", "inhibition": -3.16},
      {"smiles": "O=c1nc(-c2ccccc2)n(-c2ccc(Cl)cc2)[nH]1", "inhibition": -11},
      {"smiles": "Cc1ccc(OCCC(=O)Nc2ccc(S(=O)(=O)Nc3cc(C)nc(C)n3)cc2)cc1", "inhibition": -3.66},
      {"smiles": "Cn1c(SCC(=O)N/N=C/c2ccc([N+](=O)[O-])s2)nnc1-c1ccccc1", "inhibition": 17.5},
      {"smiles": "Cn1c(SCC(=O)N/N=C/c2cc([N+](=O)[O-])ccc2O)nnc1-c1ccccc1", "inhibition": 2.1},
      {"smiles": "COC(=O)N/N=C/c1ccc([N+](=O)[O-])s1", "inhibition": -3.8},
      {"smiles": "Cc1cc(C(=O)N/N=C/c2ccc([N+](=O)[O-])s2)n[nH]1", "inhibition": 21.5},
      {"smiles": "O=C(N/N=C\\c1ccc([N+](=O)[O-])s1)c1cncc(Br)c1", "inhibition": -10.5},
      {"smiles": "Cc1ccc(C(=O)N/N=C\\c2cccs2)cn1", "inhibition": -3.85},
      {"smiles": "Cc1ccc(C(=O)N/N=C/c2ccc([N+](=O)[O-])s2)cc1", "inhibition": -14.9},
      {"smiles": "O=C(N/N=C/c1ccc([N+](=O)[O-])s1)c1ccncc1", "inhibition": -1.03},
      {"smiles": "O=C(Nc1ccc2c(c1)CCC2)c1ccc(Cl)nc1", "inhibition": 8.38},
      {"smiles": "COC/C=C/C1=CC2=CC(=O)C(C)(OC(=O)c3cnc4ccccc4n3)C(=O)C2=CN1c1cccc(C#N)c1", "note": "(stereo not drawn)", "inhibition": 0.42},
      {"smiles": "O=C(CSc1nccc(=O)[nH]1)N1CCOCC1", "inhibition": -10},
      {"smiles": "CN(CCCCN1CCOCC1)Cc1nc(-c2ccc3c(c2)OCO3)no1", "inhibition": -10.5},
      {"smiles": "CCn1cc(C(=O)c2cccs2)c2ccccc21", "inhibition": -0.847},
      {"smiles": "O=C(CSc1nnc(SCc2ccccc2)s1)N/N=C/C=C/c1ccccc1[N+](=O)[O-]", "inhibition": 8.59},
      {"smiles": "CCn1cc(C(=O)N2CCN(c3ccccc3F)CC2)c(=O)c2ccc(C)nc21", "inhibition": -6.12},
      {"smiles": "c1ccc(-c2cc(-c3ccncc3)nc3ccc4ccccc4c23)cc1", "inhibition": -9.12},
      {"smiles": "N#C/C(=C\\c1ccc([N+](=O)[O-])o1)c1nc2ccccc2[nH]1", "inhibition": 7.25},
      {"smiles": "Cc1ccc2nc(/C(C#N)=C/c3ccc(-c4cccc([N+](=O)[O-])c4)o3)[nH]c2c1", "inhibition": -10.4},
      {"smiles": "COC(=O)c1[nH]c2cc(OC)ccc2c1NC(=O)c1ccc2c(c1)OCO2", "inhibition": -8.72},
      {"smiles": "O=C(Nc1cccnc1)c1ccc(Br)s1", "inhibition": 12.6},
      {"smiles": "COc1ccc(NC(=O)c2cccs2)cn1", "inhibition": 2.51},
      {"smiles": "CCc1sc(C(=O)Nc2cccnc2)cc1Br", "inhibition": -8.13},
      {"smiles": "CCc1cc(C(=O)Nc2ccc(OC)nc2)sc1C", "inhibition": 4.89},
      {"smiles": "O=S(=O)(c1ccc(-c2csc(-c3cccnc3)n2)cc1)N1CCCC1", "inhibition": 0},
      {"smiles": "Cc1cc(C)n(CC(O)Cn2cnc3c2c(=O)n(C)c(=O)n3C)n1", "note": "(stereo not drawn)", "inhibition": -7.83},
      {"smiles": "CCN(CC(=O)NCc1ccc(Cl)cc1)C(=O)CSc1cccc(C(F)(F)F)c1", "inhibition": 5.75},
      {"smiles": "COc1ccc(C2=NN(CN3C(=O)C(=O)c4ccccc43)C(c3ccc(OC)cc3)C2)cc1", "note": "(stereo not drawn)", "inhibition": -8.46},
      {"smiles": "Cc1nc2c(C#N)cnn2c2c1CCN(Cc1ccccc1)N2C", "inhibition": 0.51},
      {"smiles": "Nc1cc(N2CCCCCC2)c2nonc2c1[N+](=O)[O-]", "inhibition": -0.89},
      {"smiles": "Nc1ccc2nonc2c1[N+](=O)[O-]", "inhibition": -75.7},
      {"smiles": "COCCn1c(=S)[nH]c2cc(C(=O)NCCCN3CCOCC3)ccc2c1=O", "inhibition": -1.91},
      {"smiles": "O=C(NC1CCSC1=O)c1cccc(Cl)c1", "note": "(stereo not drawn)", "inhibition": 3.01},
      {"smiles": "CN1/C(=C\\C=O)C(C)(C)c2ccccc21", "inhibition": 1.84},
      {"smiles": "CCN1/C(=C\\C=C\\C2=[N+](CC)c3ccccc3C2(C)C)C(C)(C)c2ccccc21", "inhibition": -46.5},
      {"smiles": "O=C(Nc1cc2c3c(c1)CC(=O)N3CCC2)c1cccc(F)c1", "inhibition": 6.53},
      {"smiles": "O=C(c1ccc(F)cc1)c1ccc(N2CCCCC2)cc1", "inhibition": -11.2},
      {"smiles": "CN(CC(=O)Nc1ccc(S(N)(=O)=O)cc1)c1ccccc1", "inhibition": 14.4},
      {"smiles": "CSc1ccccc1C(=O)Nc1cc(C)ccc1C", "inhibition": 7.98},
      {"smiles": "Cc1ccccc1NC(=O)c1ccccc1O", "inhibition": 4.26},
      {"smiles": "O=C(N/N=C/c1cc2ccccc2[nH]1)c1ccccc1Cl", "inhibition": 12.6},
      {"smiles": "O=[N+]([O-])c1cccc(-c2cc3ccccc3[nH]2)c1", "inhibition": -7.23},
      {"smiles": "COc1ccc(N(CC(=O)N2CCN(c3cc(C)ccc3C)CC2)S(=O)(=O)c2c(C)noc2C)cc1", "inhibition": 4.32},
      {"smiles": "CCC(C)NC(=O)C1c2ccccc2C(=O)N(c2ccc(OC)cc2)C1c1ccc(OC)cc1", "note": "(stereo not drawn)", "inhibition": -3.48},
      {"smiles": "Nc1nonc1-n1nnc(C(=O)N/N=C/c2c(Cl)cccc2Cl)c1CSC1=NCCS1", "inhibition": -8.07},
      {"smiles": "O=C(N/N=C/c1cc(Br)c(O)c(Br)c1O)c1cccnc1", "inhibition": -12.7},
      {"smiles": "O=C(N/N=C/c1cc2ccccc2nc1Cl)c1ccncc1", "inhibition": -3.32},
      {"smiles": "O=C(N/N=C/c1cc2c(cc1Cl)OCO2)c1ccncc1", "inhibition": -3.87},
      {"smiles": "O=C(N/N=C/c1cc(Br)c(O)c(Br)c1)c1cccnc1", "inhibition": 19.1},
      {"smiles": "O=C(N/N=C/c1ccccc1Cl)c1ccncc1", "inhibition": -2.44},
      {"smiles": "Nc1nonc1-n1nnc(C(=O)N/N=C/c2ccc(Br)cc2)c1CSC1=NCCS1", "inhibition": 6.84},
      {"smiles": "O=C(N/N=C/c1ccc(O)cc1O)c1ccncc1", "inhibition": 1.18},
      {"smiles": "COc1ccc(CNC(=O)CCNS(=O)(=O)c2ccc(Br)s2)cc1", "inhibition": -1.05},
      {"smiles": "O=C(CN1C(=O)C2C3C=CC(C3)C2C1=O)Nc1nc(SCc2ccc(Cl)cc2)n[nH]1", "note": "(stereo not drawn)", "inhibition": 3.67},
      {"smiles": "O=C(O)COCC(=O)NC1CCN(Cc2ccccc2)CC1", "inhibition": -0.41},
      {"smiles": "CC(CN1CCCCC1)OC(=O)c1ccccc1F", "note": "(stereo not drawn)", "inhibition": -3.63},
      {"smiles": "Cc1nn(C(C)C(=O)NC2CCC(C)CC2)c(=O)c2nn(-c3ccccc3)c(C)c12", "note": "(stereo not drawn)", "inhibition": -5.27},
      {"smiles": "Cc1ccc(Cl)cc1NC(=O)C1CC(=O)Nc2ncnn21", "note": "(stereo not drawn)", "inhibition": -13},
      {"smiles": "Nc1nonc1C(=O)N/N=C/c1ccc(Br)o1", "inhibition": -7.75},
      {"smiles": "O=C(N/N=C/c1ccc(Cl)cc1Cl)c1ccncc1", "inhibition": -12.1},
      {"smiles": "O=C(N/N=C/c1coc2ccc(Cl)cc2c1=O)c1ccncc1", "inhibition": -3.86},
      {"smiles": "O=C(C[n+]1ccccc1)N/N=C/c1cc(Br)cc(Br)c1O", "inhibition": 1.91},
      {"smiles": "O=C(N/N=C/c1ccccc1O)NC12CC3CC(CC(C3)C1)C2", "inhibition": 6.48},
      {"smiles": "CNC(=S)N/N=C/c1cc(Br)cc(Br)c1O", "inhibition": 6.75},
      {"smiles": "O=C1NCCCC1C(=O)N/N=C/c1ccccc1O", "note": "(stereo not drawn)", "inhibition": -6.72},
      {"smiles": "Nc1nonc1C(=O)N/N=C/c1cc2c(cc1Br)OCO2", "inhibition": -18.8},
      {"smiles": "CCOC(=O)C1CCCCN1Cc1cccc(OC)c1OC", "note": "(stereo not drawn)", "inhibition": -6.91},
      {"smiles": "CCC(=O)NC(=S)Nc1ccc(NC(=O)c2ccco2)c(OC)c1", "inhibition": -4.57},
      {"smiles": "Cc1cc(=O)c(C(=O)O)nn1-c1cccc(C(F)(F)F)c1", "inhibition": 3.22},
      {"smiles": "Cc1[nH]n(-c2ccccc2)c(=O)c1/C=N/NC(=O)c1ccc(O)cc1O", "inhibition": 4.8},
      {"smiles": "Cc1ccc(C)c(CN2CCC(CNC(=O)CCc3nnc4ccc(N5CCCCC5)nn34)CC2)c1", "inhibition": -0.65},
      {"smiles": "O=C(CSc1nnc(CNC(=O)c2cccs2)o1)Nc1cccc(Cl)c1", "inhibition": -8.62},
      {"smiles": "O=C(CC1SC(N2CCCC2)=NC1=O)Nc1ccc(C(=O)N2CCN(c3cccc(Cl)c3)CC2)cc1", "note": "(stereo not drawn)", "inhibition": -3.88},
      {"smiles": "Cc1ccc(S(=O)(=O)N[C@@H](CO)C(=O)N[C@@H](Cc2ccc(O)cc2)C(=O)O)cc1", "inhibition": 3.35}
    ]}
  ]
}
